Results from PubChem BioAssay.
Values without a mark were called inactive. For some assays here: Entries with a potency or affinity are not part of this list. Activity calls are given as the source filed them. Unless noted, the rule behind the calls is not given here.

How the values were obtained:
[1] = antimalarial activity against Dd2 strain (AID 2302;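 active = growth inhibition above 50% at the single 2 µM test dose, taken to imply half-maximal potency below 2 µM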;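 note: 0% = DMSO untreated growth and 100% = chloroquine plus artemisinin killed control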); conditions: P. falciparum Dd2 in RBCs, LDH growth readout, 72 h; at 2 µM; hits give high values
[2] = human hepatoma cell viability loss – ATP luminescence, cytotoxicity control for P. falciparum antimalarial project, primary screen (AID 2303;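 active = inhibition above 50%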;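 note: 0% = DMSO wells and 100% = digitonin-killed cells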); conditions: HepG2 viability, 24-48 h, at 10 µM, hits give high values
[3] = target: L-lactate dehydrogenase (Plasmodium falciparum (isolate CDC / Honduras)) (UniProt Q27743); assay: PfLDH activity inhibition – cell lysate, 3D7 strain, counter-screen for P. falciparum growth inhibition project (AID 2304);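 note: 0% = vehicle and 100% = reference inhibitor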; conditions: P. falciparum 3D7 crude extract, LDH APAD/NBT absorbance; at 2 µM; hits give high values
[4] = inhibition of 3D7 malaria parasite growth – strain 3D7 (AID 2306);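 note: 0% = DMSO wells and 100% = chloroquine plus artemisinin control wells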; conditions: P. falciparum 3D7 erythrocytic growth, LDH absorbance, 72 h; at 2 µM; hits give high values
[5] = target: Calcium-dependent protein kinase 1 (Plasmodium falciparum (isolate 3D7)) (UniProt P62344); assay: PfCDPK1 kinase inhibitors, biochemical, TCAMS library (AID 1159585; cut-off not given, nearly all actives have IC50 up to about 0.98 µM;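 note: inhibitors leave more ATP so luminescence rises with inhibition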); conditions: recombinant PfCDPK1, Kinase-Glo ATP depletion luminescence
[6] = target: Plasmodium falciparum protein kinase 6 (PK6, PF3D7_1337100) (UniProt Q8IDW1); assay: PfPK6 kinase inhibitors, biochemical, TCAMS library (AID 1159586); conditions: recombinant PfPK6, Kinase-Glo ATP depletion luminescence
[7] = target: Protein kinase 7 (PK7), Plasmodium falciparum 3D7 (PF3D7_0213400) (UniProt Q7YTF7); assay: inhibition of Plasmodium PK7 catalytic activity – biochemical, TCAMS antimalarial set, Kinase-Glo luminescence (AID 1159587); conditions: recombinant PfPK7, Kinase-Glo ATP depletion luminescence
[8] = target: Calcium-dependent protein kinase 4 (Plasmodium falciparum (isolate 3D7)) (UniProt Q8IBS5); assay: PfCDPK4 kinase inhibitors, biochemical, TCAMS library (AID 1159588; cut-off not given, nearly all actives have IC50 up to about 0.91 µM); conditions: recombinant PfCDPK4, Kinase-Glo ATP depletion luminescence
Chain of Calcium-dependent protein kinase 4 (Plasmodium falciparum (isolate 3D7)) (Q8IBS5 whole entry, looked up): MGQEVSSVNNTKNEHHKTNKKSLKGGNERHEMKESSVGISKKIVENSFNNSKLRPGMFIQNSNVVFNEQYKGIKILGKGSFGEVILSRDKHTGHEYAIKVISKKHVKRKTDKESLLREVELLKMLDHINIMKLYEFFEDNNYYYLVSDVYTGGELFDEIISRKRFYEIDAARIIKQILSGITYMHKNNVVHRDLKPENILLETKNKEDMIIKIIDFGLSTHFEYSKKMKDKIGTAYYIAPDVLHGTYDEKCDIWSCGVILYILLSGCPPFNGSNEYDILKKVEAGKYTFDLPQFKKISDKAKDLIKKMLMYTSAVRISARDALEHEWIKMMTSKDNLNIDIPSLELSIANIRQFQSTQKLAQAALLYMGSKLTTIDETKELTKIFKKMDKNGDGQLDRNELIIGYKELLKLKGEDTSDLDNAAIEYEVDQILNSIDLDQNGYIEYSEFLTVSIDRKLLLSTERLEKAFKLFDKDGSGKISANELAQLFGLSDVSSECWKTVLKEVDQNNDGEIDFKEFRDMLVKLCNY

Chain of Calcium-dependent protein kinase 1 (Plasmodium falciparum (isolate 3D7)) (P62344 whole entry, looked up): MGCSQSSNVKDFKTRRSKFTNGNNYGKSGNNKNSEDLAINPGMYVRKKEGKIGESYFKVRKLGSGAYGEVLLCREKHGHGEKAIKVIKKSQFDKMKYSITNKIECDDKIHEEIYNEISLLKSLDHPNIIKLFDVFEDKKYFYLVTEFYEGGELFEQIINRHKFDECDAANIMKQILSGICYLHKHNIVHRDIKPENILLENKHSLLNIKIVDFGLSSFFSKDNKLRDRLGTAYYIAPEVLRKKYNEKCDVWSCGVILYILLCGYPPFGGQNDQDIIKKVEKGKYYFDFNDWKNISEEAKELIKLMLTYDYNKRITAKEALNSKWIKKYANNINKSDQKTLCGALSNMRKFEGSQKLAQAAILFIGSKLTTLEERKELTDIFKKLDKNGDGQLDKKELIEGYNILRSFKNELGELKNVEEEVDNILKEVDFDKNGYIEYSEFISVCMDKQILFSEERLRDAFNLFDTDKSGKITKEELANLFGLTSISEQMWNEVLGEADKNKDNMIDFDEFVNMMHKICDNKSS
Chain of Protein kinase 7 (PK7), Plasmodium falciparum 3D7 (PF3D7_0213400) (Q7YTF7 1-343): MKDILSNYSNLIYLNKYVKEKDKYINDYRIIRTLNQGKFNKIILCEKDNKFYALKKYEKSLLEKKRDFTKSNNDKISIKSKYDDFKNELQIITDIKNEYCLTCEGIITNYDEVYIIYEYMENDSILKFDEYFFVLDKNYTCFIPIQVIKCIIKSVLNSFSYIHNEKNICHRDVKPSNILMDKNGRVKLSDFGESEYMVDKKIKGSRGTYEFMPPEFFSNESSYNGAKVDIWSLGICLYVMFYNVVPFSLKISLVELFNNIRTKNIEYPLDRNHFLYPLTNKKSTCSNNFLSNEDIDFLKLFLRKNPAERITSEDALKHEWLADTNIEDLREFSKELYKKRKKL
Chain of Plasmodium falciparum protein kinase 6 (PK6, PF3D7_1337100) (Q8IDW1 1-305): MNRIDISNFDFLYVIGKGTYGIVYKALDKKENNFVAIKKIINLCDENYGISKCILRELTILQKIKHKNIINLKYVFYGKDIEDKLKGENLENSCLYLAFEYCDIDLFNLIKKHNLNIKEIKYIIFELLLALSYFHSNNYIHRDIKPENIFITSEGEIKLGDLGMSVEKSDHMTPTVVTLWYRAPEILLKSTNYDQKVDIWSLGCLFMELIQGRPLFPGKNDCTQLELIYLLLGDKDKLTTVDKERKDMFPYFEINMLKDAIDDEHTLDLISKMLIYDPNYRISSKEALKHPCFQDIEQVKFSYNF
Chain of L-lactate dehydrogenase (Plasmodium falciparum (isolate CDC / Honduras)) (Q27743 whole entry, looked up): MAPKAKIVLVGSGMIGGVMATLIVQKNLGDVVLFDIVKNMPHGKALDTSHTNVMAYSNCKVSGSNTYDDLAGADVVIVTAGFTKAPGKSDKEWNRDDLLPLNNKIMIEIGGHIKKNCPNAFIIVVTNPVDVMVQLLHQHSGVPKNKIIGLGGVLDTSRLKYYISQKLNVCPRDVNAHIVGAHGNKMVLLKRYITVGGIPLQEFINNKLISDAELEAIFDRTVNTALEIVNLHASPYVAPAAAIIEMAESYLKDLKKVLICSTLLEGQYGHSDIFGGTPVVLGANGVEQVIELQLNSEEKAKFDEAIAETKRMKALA

Structure (SMILES)	growth inhibition [1]	inhibition [2]	inhibition [3] [%]	growth inhibition [4]	outcome [5]	outcome [6]	outcome [7]	outcome [8]
COc1cc2nc(N3CCC(CNC(=O)c4ccc(-c5ccc(-c6noc(C)n6)cc5)cc4)CC3)nc(N)c2cc1OC	100% (active)	96% (active)	1	98% (active)	inactive	inactive	inactive	inactive
CC(C)(C)c1ccc(CN2CCCCC(NC(=O)c3cc(-c4cccc(F)c4)cs3)C2)cc1 (stereo not given)	84% (active)	8%	-3	98% (active)	inactive	inactive	inactive	inactive
CN(C)C(=O)CN1CCN(c2ncnc(N3CCc4c([nH]c5ccccc45)[C@@H]3c3ccc4c(c3)CCO4)n2)CC1	98% (active)	12%	-1	99% (active)	inactive	inactive	inactive	inactive
COc1cccc(NC(=O)Cn2c(C)c(C(=O)C(F)(F)F)c3ccccc32)c1	94% (active)	2%	-5	97% (active)	inactive	inactive	inactive	inactive
CCOC(=O)c1ccc(NC(=O)Nc2ccc(-c3cccc(-c4nc5ccc(F)cc5[nH]4)c3)cc2)cc1	100% (active)	98% (active)	2	102% (active)	inactive	inactive	inactive	inactive
CCCC(C)NC(=O)[C@H](CC1CCCCC1)NC(=O)c1ccc(O)c(-c2ccc(OC)cc2)c1 (stereo not given in full)	37%	3%	1	89% (active)	inactive	inactive	inactive	inactive
Cc1cc(NC2CCCC2)nc(Nc2ccccc2F)n1	53% (active)	24%	-2	97% (active)	inactive	inactive	inactive	inactive
Cc1cc(NCCCCCCNc2cc(C)nc3c(C)cccc23)c2cccc(C)c2n1	9%	23%	-2	100% (active)	inactive	inactive	inactive	inactive
COc1ccc2nccc([C@@H](O)CN3CCC(NCc4cc5oc(=O)[nH]c5cc4Cl)CC3)c2c1	91% (active)	1%	-2	101% (active)	inactive	inactive	inactive	inactive
Fc1ccc2nc(-c3cccc(-c4ccc(CNCc5cnn(-c6ccccc6)n5)cc4)c3)[nH]c2c1	22%	18%	-3	98% (active)	inactive	inactive	inactive	inactive
O=C(O[C@H]1CN[C@H](C#Cc2cc3ncnc(Nc4ccc5c(ccn5S(=O)(=O)c5cccs5)c4)c3s2)C1)N1CCOCC1	48%	-4%	-1	85% (active)	inactive	inactive	inactive	inactive
Oc1cc2c(cc1CN1CCN(Cc3ccc(Cl)s3)CC1)CCC2	76% (active)	7%	-3	98% (active)	inactive	inactive	inactive	inactive
Cc1ccc(O)c(-c2cc(C(=O)Nc3ccc(S(=O)(=O)N4CCCCC4)cc3)[nH]n2)c1	98% (active)	31%	-4	94% (active)	inactive	inactive	inactive	inactive
COc1cccc(CCc2ccc(O)c3c2C[C@H]2C[C@H]4[C@H](N(C)C)C(=O)C(C(N)=O)=C(O)[C@@]4(O)C(=O)C2=C3O)c1	67% (active)	43%	-4	93% (active)	inactive	inactive	inactive	inactive
COc1ccc(CN(C)Cc2ccc(NC(=O)c3cccc4c(=O)c5cccc(C)c5[nH]c34)cc2)cc1OC	22%	7%	-2	92% (active)	inactive	inactive	inactive	inactive
CC1CCCCC1N(C)C1CCN(CCCNC(=O)C=Cc2ccccc2Cl)CC1 (stereo not given)	14%	30%	3	100% (active)	inactive	inactive	inactive	inactive
CC(CNc1ccnc(Nc2ccc3[nH]c(=O)[nH]c3c2)n1)c1ccccc1 (stereo not given)	2%	50% (active)	6	99% (active)	inactive	inactive	inactive	inactive
CCCCCCn1c(Sc2ccc(C#N)c([N+](=O)[O-])c2)nnc1-c1ccccc1	41%	23%	-1	97% (active)	inactive	inactive	inactive	inactive
Oc1ccc(-c2cncc(NCc3ccc(F)c(F)c3)c2)cc1	80% (active)	-14%	-3	95% (active)	inactive	inactive	inactive	inactive
CC(=O)Nc1ccc(S(=O)(=O)NC2=NC(C)(C)N(OCc3ccc(Cl)c(Cl)c3)C(N)=N2)cc1	98% (active)	44%	2	93% (active)	inactive	inactive	inactive	inactive

Structure (SMILES)	growth inhibition [1]	inhibition [2]	inhibition [3] [%]	growth inhibition [4]	outcome [5]	outcome [6]	outcome [7]	outcome [8]
CN(C)Cc1ccc(-c2ccc(NC(=O)c3ccc4c(=O)n(Cc5ccccc5)cnc4c3)cc2)cc1	39%	94% (active)	-2	100% (active)	inactive	inactive	inactive	inactive
CCOc1ccc2nc(C)cc(NN=Cc3ccncc3)c2c1	78% (active)	8%	0	99% (active)	inactive	inactive	inactive	inactive
O=C(Nc1cccc(-c2csc(-c3ccccc3)n2)c1)c1cccs1	71% (active)	0%	2	89% (active)	inactive	inactive	inactive	inactive
CCOP(=O)(OCC)c1ccc(OC)c(-c2ccc[nH]2)c1	10%	-13%	-2	95% (active)	inactive	inactive	inactive	inactive
O=c1cc(NCCCNCc2[nH]c3cc(Cl)ccc3c2Cl)[nH]c2ccccc12	1%	5%	-2	91% (active)	inactive	inactive	inactive	inactive
Cn1nc(C(=O)N2CCC(c3[nH]ncc3Cc3ccccc3)CC2)c2ccccc2c1=O	95% (active)	5%	-2	95% (active)	inactive	inactive	inactive	inactive
Cc1cc(N(C)C)nc(Nc2ccc(NC(=O)c3c(F)cccc3Cl)cc2)n1	36%	15%	4	90% (active)	inactive	inactive	inactive	inactive
COc1ccc(-c2cnc3ccc(NCc4ccc(S(N)(=O)=O)cc4)nn23)cn1	98% (active)	16%	0	98% (active)	inactive	inactive	inactive	inactive
Cc1cccc2[nH]c(-c3ccc(-c4cccc(NC(=O)CCc5cnc[nH]5)c4)cc3)nc12	14%	13%	4	101% (active)	inactive	inactive	inactive	inactive
Cc1cccc2[nH]c(-c3ccc(-c4cccc(CN5CCC(C(N)=O)CC5)c4)cc3)nc12	16%	9%	6	87% (active)	inactive	inactive	inactive	inactive
CCOc1ccc(-c2nonc2NC(=O)c2ccccc2Cl)cc1OCC	100% (active)	3%	4	101% (active)	inactive	inactive	inactive	inactive
O=[N+]([O-])c1ccc(C=NNc2nc(Nc3ccccc3)nc(Nc3ccccc3)n2)o1	61% (active)	5%	-4	94% (active)	inactive	inactive	inactive	inactive
Fc1ccc2c(NN=CC=Cc3ccccc3)ccnc2c1	98% (active)	-2%	-3	101% (active)	inactive	inactive	inactive	inactive
O=C(c1ccccc1)N1CCC(CN2CCOC(c3ccccc3)(c3ccccc3)C2)CC1	95% (active)	14%	1	94% (active)	inactive	inactive	inactive	inactive
COc1ccc2nc(-c3cc(-c4ccc(NC(=O)C(C)C)cc4)cnc3N)[nH]c2c1	47%	43%	3	101% (active)	inactive	inactive	inactive	inactive
N#Cc1cccc(CN2CCCN(Cc3cccc(C(=O)Nc4ccc(Cl)cc4)c3)CC2)c1	9%	46%	1	82% (active)	inactive	inactive	inactive	inactive
COc1ccc2nccc([C@@H](O)CN3CCC(NCc4ccc5nsnc5c4)CC3)c2c1	64% (active)	12%	3	95% (active)	inactive	inactive	inactive	inactive
CC(C)Nc1cc(C(=O)N[C@@H](Cc2ccccc2)[C@H](O)CNC2CCOCC2)c(F)c(N2CCCCS2(=O)=O)c1	98% (active)	2%	-2	98% (active)	inactive	inactive	inactive	inactive
O=C(c1cc(-c2ccccc2O)on1)N1CCN(C(c2ccccc2)c2ccccc2)CC1	88% (active)	12%	1	97% (active)	inactive	inactive	inactive	inactive
CS(=O)(=O)CCNC(=O)c1ccc(-c2cc3c(Nc4ccc5c(cnn5Cc5ccccc5)c4)ncnc3cn2)o1	46%	6%	-1	97% (active)	inactive	inactive	inactive	inactive
